# Measured values published in PubChem BioAssay AID881 (National Center for Advancing Translational Sciences (NCATS), 2007).
# Several values for one entry are separate records, joined by “and”; a condition that tells them apart may be missing. Equal entries are not always repeated. In all, about 110,000 compounds went through this assay and about 610 (0.55%) were called active. Another 3% or so got no clear call; they are omitted. Calls follow the shape of the dose curve; as a rule, active = well fitted inhibition curve with a large enough effect; inconclusive = small, poorly fitted or top-dose-only effect; inactive = no such curve, though single readings can be large or run the other way. What follows is part of a selection rich in actives, with near analogues and random picks from the rest.
# Molecular target: Polyunsaturated fatty acid lipoxygenase ALOX15B (Homo sapiens) (UniProt O15296)
# Assay: qHTS Assay for Inhibitors of 15-hLO-2 (15-human lipoxygenase 2); also: nearly all actives have a fitted effect of over 60% in size
# Conditions: purified 15hLO-2, xylenol orange hydroperoxide absorbance; series mostly up to 57.1 µM; activity change, negative = inhibition: at the top concentration
# Excerpt: Assay Overview: NIH Molecular Libraries Screening Centers Network [MLSCN] NIH Chemical Genomics Center [NCGC] MLSCN Grant: MH081283-01A1 PI Name: Holman, T.R., University of California, Santa Cruz Human lipoxygenase 15hLO-2 is a member of the closely related lipoxygenase family of enzymes which catalyze the site-specific oxidation of arachidonic acid to various hormone precursor molecules and as such is a candidate for drug development in a variety of disease areas, such as cancer and inflammation. Inhibition of 15hLO-2 activity was screened by utilizing arachidonic acid as a substrate. The extent of hydroperoxide product formation was measured by a secondary chromogenic reaction in which xylenol orange (XO, Sigma-Aldrich, cat. number 39,818-7) reacts with the ferric ions produced from the reaction between the hydroperoxide and ferrous ions. The Fe(III)-XO complex is characterized with red-shifted absorbance at 560 nm. A purified preparation of human 15hLO-2 was supplied by Professor Ted Holman, University of California, Santa Cruz.
# Assay Protocol: Buffer: 25 mM Hepes pH 7.5, 0.01% Triton X-100. Reagents/Controls: Buffer in columns 3 and 4 as negative control (no enzyme). Substrate solution: 45 uM arachidonic acid (Sigma-Aldrich, St. Louis, MO) final concentration dispensed throughout the plate. Enzyme: 50 nM 15hLO-2 final concentration in columns 1, 2, 5-48. Column 1 is neutral (100% activity). Column 2 contained pin-transferred titration of NDGA (nordihidroguaiaretic acid, Sigma-Aldrich, N 5023, top concentration 10 mM in DMSO, then 1:2 dilution in duplicate). (Dilution factor: 23 nL into 4 uL.) Chromogenic detection reagent (divalent iron/xylenol orange, Fe-XO): 200 uM xylenol orange plus 300 uM ferrous ammonium sulfate prepared freshly in 50 mM sulfuric acid. Assay Steps: Three uL of enzyme were dispensed to 1536-well Greiner black clear bottom plates. Compounds and controls (23 nL) were transferred via Kalypsys PinTool. The plates were incubated for 15 min at room temperature, and then 1 uL of substrate solution was added to start the reaction. After room temperature incubation for 90 minutes, 4 uL of Fe-XO solution was added to each well followed by a short spin (1000 rpm, 15 sec) and the plates were then incubated for 30 min. The absorbance at 405 and 573 nm were measured using ViewLux (Perkin-Elmer) High-throughput CCD imager and absorbance protocol settings. The 573-to-405 absorbance ratio was used to compute reaction progress.
# % is scaled to controls: 0 for no effect and ±100 for the full control effect; potency is read from the fitted curve at half-maximal effect.
# Sequence of Polyunsaturated fatty acid lipoxygenase ALOX15B (Homo sapiens) (O15296 whole entry, looked up): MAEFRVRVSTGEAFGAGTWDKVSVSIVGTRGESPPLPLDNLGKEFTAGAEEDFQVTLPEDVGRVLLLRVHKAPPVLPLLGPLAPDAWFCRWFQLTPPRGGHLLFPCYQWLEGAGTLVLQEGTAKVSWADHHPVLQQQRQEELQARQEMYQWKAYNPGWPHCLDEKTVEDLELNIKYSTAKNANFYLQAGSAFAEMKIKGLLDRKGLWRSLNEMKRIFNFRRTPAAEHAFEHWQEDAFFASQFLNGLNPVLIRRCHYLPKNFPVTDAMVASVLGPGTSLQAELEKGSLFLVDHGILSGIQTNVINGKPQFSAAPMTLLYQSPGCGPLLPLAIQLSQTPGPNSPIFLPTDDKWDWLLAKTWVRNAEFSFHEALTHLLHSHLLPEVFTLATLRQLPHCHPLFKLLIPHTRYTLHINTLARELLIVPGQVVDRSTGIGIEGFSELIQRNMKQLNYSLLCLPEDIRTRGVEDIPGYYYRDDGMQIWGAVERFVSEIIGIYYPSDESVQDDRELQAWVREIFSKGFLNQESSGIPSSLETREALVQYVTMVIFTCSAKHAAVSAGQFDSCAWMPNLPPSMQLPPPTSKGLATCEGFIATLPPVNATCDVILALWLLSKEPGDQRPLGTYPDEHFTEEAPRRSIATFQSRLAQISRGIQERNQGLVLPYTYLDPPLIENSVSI
SMILES,"activity change, negative = inhibition",Potency
C=CCNC(=S)N/N=C/c1ccc(OCc2ccccc2)cc1,-12.6% (inactive),
Cc1ccc(/C=N/NC(=O)c2sccc2OCc2ccc(F)cc2)cc1,6.49% (inactive),
CCOC(=O)c1cnc(SC)nc1Sc1ccc(Cl)cc1Cl,6.61% (inactive),
c1cnc(Nc2nc(-c3ccc4ccccc4c3)cs2)nc1,-9.83% (inactive),
Cn1c(SCC(=O)NC2CCCCC2)nnc1-c1cc2ccccc2o1,6.06% (inactive),
Brc1ccc(C2=NCCC(c3ccccc3)O2)cc1 (stereo not given),18.5% [at 0.0915 µM] (inactive),
CCOC(=O)Cn1c(-c2cccnc2Cl)nc2ccccc21,2.59% (inactive),
COc1ccc([N+](=O)[O-])cc1N(CC(O)Cn1nnc2ccccc21)S(=O)(=O)c1ccc(C)cc1 (stereo not given),-1.66% (inactive),
O=c1c2ccccc2nc2n1C(CSCc1ccccc1)CS2 (stereo not given),-0.0852% (inactive),
Cc1cccc(-n2ncc(C#N)c2-n2cccc2)c1,-4.9% (inactive),
O=C(CSCc1ccc(Cl)cc1)N1CCCCC1,1.73% (inactive),
NC(=O)c1nsc(C(=O)N(CC(=O)NCc2ccc(F)cc2)Cc2ccco2)c1N,-1.25% (inactive),
O=C(Nc1cc(C(F)(F)F)ccc1Cl)c1cc2nc3c(c(C(F)(F)F)n2n1)CCCC3,-8.67% (inactive),
Cc1cc2cc(CNC(=O)c3cccs3)ccc2[nH]1,-4.32% (inactive),
O=C(Nc1ccc(Sc2ccc(Br)cc2)cc1)c1ccco1,26.3% (inactive),
O=C(CN1C(=O)C2C3C=CC(C3)C2C1=O)Nc1nc(-c2ccccn2)cs1 (stereo not given),24.9% (inactive),
CC(C)C(=O)OCC(=O)Nc1ccc2c(c1)CCC2,2.52% (inactive),
N#C/C(=C\c1ccccc1)c1n[nH]c(Cn2cncn2)n1,-7.73% (inactive),
CCn1c(O)c2ccc(C(=O)N=NC(=O)c3cccnc3)cc2c1O,1.39% (inactive),
OCCN(Cc1ccccc1)Cc1ccc(Cl)cc1,-6.06% (inactive),
COc1ccc(CN2CN(C(C)C)CSC2=S)cc1,,5.01 µM (active)
O=C1Nc2ccccc2C12Nc1ccccc1S2 (stereo not given),,7.94 µM (active)
O=c1cc(-c2ccc(O)c(O)c2)oc2cccc(O)c12,,12.6 µM (active)
Cc1cc2oc(=O)cc(-c3ccccc3)c2c(C)c1-c1ccc(OC(F)(F)F)cc1,-5.36% [at 0.0915 µM] (inactive),
CCCCCCCCCCCCCCCCO,14.3% [at 0.0915 µM] (inactive),

SMILES,"activity change, negative = inhibition",Potency
O=C1OCCN1C(=O)[C@H]1[C@H](c2ccccc2)C(c2ccc(F)cc2)=NN1c1ccccc1,-26.1% [at 0.0915 µM] (inactive),
O=C(c1cccc(N2CCCC2=O)c1)N1CCOCC1,-6.64% (inactive),
COCc1cc(C(C)=O)ccc1OC,1.18% (inactive),
COc1ccc(SCc2noc(C(=O)NCC3CCCO3)c2C(=O)O)cc1 (stereo not given),-4.14% (inactive),
CC[C@@H]1Cc2cc(O)ccc2C2=C1c1ccc(O)cc1C[C@H]2CC,,7.94 µM (active) and 3.55 µM (active)
O=C(c1cccc(F)c1)N1CCN(c2ccc([N+](=O)[O-])c(N3CCCCC3)c2)CC1,-15.7% (inactive),
COC(=O)c1cc(NC(=O)CC2C(=O)NCCN2C(=O)c2ccc(F)cc2)cc(C(=O)OC)c1 (stereo not given),-1.66% (inactive),
Cc1c(Br)cc(C(=O)N2CCCCCC2)c(C)c1C,3.77% (inactive),
CCCCCCSc1nsc(N)n1,-0.41% (inactive),
COc1ccc(-c2c(C)cc3oc(=O)cc(-c4ccccc4)c3c2C)cc1C=O,-27.8% [at 0.0915 µM] (inactive),
Cc1ccc(-c2cc(=O)c3ccc(Cl)cc3[nH]2)cc1,-2.63% [at 0.0915 µM] (inactive),
Cc1cc2oc(=O)cc(-c3ccccc3)c2c(C)c1/C=C/c1ccc(F)cc1,-8.43% [at 0.0915 µM] (inactive),
CCOCCCNC(=O)C(NC(=O)c1ccc(=O)[nH]c1)c1ccc(C)cc1 (stereo not given),3.28% (inactive),
COc1cnc(SCc2ccc(Cl)c(Cl)c2)nc1Cl,13.5% (inactive),
Cc1ccc(-c2csc(NC(=O)c3cccs3)n2)cc1,27.2% (inactive),
Cc1ccccc1OCC(=O)NCC(=O)OCC(=O)c1ccc2ccccc2c1,5.04% (inactive),
COc1cc(C(=O)N2CCOCC2)cc(OC)c1OC,5.48% [at 0.0915 µM] (inactive),
CCN1C(=O)/C(=C\N2CCN(c3ccccc3)CC2)SC1=S,-25.9% (inactive),
CC(C)CCSc1ncnc2c1oc1nc3c(cc12)COC(C)(C)C3,13.4% (inactive),
C=CC(=O)c1ccc2ccccc2c1,,2 µM (active)
S=C(NCc1ccc(Cl)cc1)NC12CC3CC(CC(C3)C1)C2,,15.8 µM (active)
CCOC(=O)c1c(NC(=O)CCl)sc(C(=O)N(CC)CC)c1C,-0.801% (inactive),
CCCCN1C(=O)/C(=C2/C=CC=CN2C)SC1=S,-27% (inactive),
CCOC(=O)C1=C(C)c2ccccc2OC1C(=O)OCC (stereo not given),-11.3% [at 0.0915 µM] (inactive),
Cc1ccc(CNC(=O)CCNC(=O)Cn2ccc3ccccc3c2=O)cc1,10.9% (inactive),
